In PubChem BioAssay (EPA / NIEHS):
Results filed as inconclusive are left out. Where a structure was tested more than once in an assay, its records may differ in their call. Active and inactive are the calls of the source. The calls were made as follows, unless noted: active = hit-call score of the fitted dose curve at least 0.9, where 1 is the maximum; inactive = score below 0.9.

Tests used:
[1] = TOX21_p53_BLA_p2_viability: Viability Assessment in the Tox21 HCT-116 p53 Agonism Beta-lactamase Assay, Phase 2 (AID 2283591; active = hit-call score of the fitted dose curve at least 0.9, where 1 is the maximum;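 also: actives lower the ATP signal meaning cytotoxicity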)
Outline: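 HCT-116 p53-bla cells (4000/well) rested 5 h at 37C, then received compounds in DMSO (217-fold dilution) for 16 h at 37C, 5% CO2. After the CCF4 read, CellTiter-Glo was added; ATP luminescence was read after 30 min at room temperature.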

[2] = target: Cellular tumor antigen p53 (Homo sapiens) (UniProt P04637); test: TOX21_p53_BLA_p2_ratio: Tox21 HCT-116 p53 Agonism Beta-lactamase Assay, Ratio, Phase 2 (AID 2283592; active = hit-call score of the fitted dose curve at least 0.9, where 1 is the maximum)
Chain of Cellular tumor antigen p53 (Homo sapiens) (P04637 whole entry, looked up): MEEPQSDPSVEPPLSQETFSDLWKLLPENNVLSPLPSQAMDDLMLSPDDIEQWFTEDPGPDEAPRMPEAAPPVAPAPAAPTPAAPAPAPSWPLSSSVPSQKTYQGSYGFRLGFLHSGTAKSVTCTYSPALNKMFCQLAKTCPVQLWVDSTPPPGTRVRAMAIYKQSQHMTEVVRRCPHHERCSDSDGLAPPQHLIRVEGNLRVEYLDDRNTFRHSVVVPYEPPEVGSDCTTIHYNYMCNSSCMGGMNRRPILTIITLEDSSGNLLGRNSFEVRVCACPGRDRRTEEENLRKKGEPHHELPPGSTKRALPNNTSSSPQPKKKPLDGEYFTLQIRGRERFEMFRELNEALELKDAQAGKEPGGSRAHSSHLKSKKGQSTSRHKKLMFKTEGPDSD
Outline: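 DMSO-normalized, positive-direction endpoint derived from the 460 nm/530 nm FRET ratio in HCT116 p53 beta-lactamase reporter cells exposed 16 h at 37C and loaded with CCF4-AM for 2 h.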

[3] = TOX21_p53_BLA_p3_viability: Viability Assessment in the Tox21 HCT-116 p53 Agonism Beta-lactamase Assay, Phase 3 (AID 2283593; active = hit-call score of the fitted dose curve at least 0.9, where 1 is the maximum;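 also: cells exposed to compound for 16 h before reading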)
Outline: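 HCT-116 cells (4000/well) rested 5 h at 37C, then got DMSO compounds by pin tool (217-fold dilution) for 16 h at 37C, 5% CO2. After the bla read, CellTiter-Glo was added and luminescence read at 30 min, room temperature.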

[4] = target: Cellular tumor antigen p53 (Homo sapiens) (UniProt P04637); test: TOX21_p53_BLA_p3_ratio: Tox21 HCT-116 p53 Agonism Beta-lactamase Assay, Ratio, Phase 3 (AID 2283596; active = hit-call score of the fitted dose curve at least 0.9, where 1 is the maximum)
Outline: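 Cells were seeded at 4000/well, rested 5 h at 37C, then dosed with DMSO compound solutions (217-fold dilution) for 16 h. CCF4-AM substrate was loaded for 2 h at room temperature, and the 460/530 nm emission ratio was fitted for gain of signal versus DMSO.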

[5] = TOX21_p53_BLA_p4_viability: Viability Assessment in the Tox21 HCT-116 p53 Agonism Beta-lactamase Assay, Phase 4 (AID 2283597; active = hit-call score of the fitted dose curve at least 0.9, where 1 is the maximum;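 also: hits lower the luminescence signal meaning cytotoxicity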)
Outline: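 In this multiplexed secondary endpoint, HCT116 cells (4000 per well, compound at 5 h, 16 h treatment) received CellTiter-Glo after the beta-lactamase read. Luminescence after 30 min RT reflects ATP, and falling signal marks cytotoxicity.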

[6] = TOX21_p53_BLA_p5_viability: Viability Assessment in the Tox21 HCT-116 p53 Agonism Beta-lactamase Assay, Phase 5 (AID 2283600; active = hit-call score of the fitted dose curve at least 0.9, where 1 is the maximum)
Outline: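 Here cell health was gauged by ATP levels in wells holding 4000 cells, each treated 16 h with DMSO-delivered compounds at 217-fold dilution; reduced luminescence marked toxicity.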

[7] = target: Cellular tumor antigen p53 (Homo sapiens) (UniProt P04637); test: TOX21_p53_BLA_p4_ratio: Tox21 HCT-116 p53 Agonism Beta-lactamase Assay, Ratio, Phase 4 (AID 2283601; active = hit-call score of the fitted dose curve at least 0.9, where 1 is the maximum)
Outline: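 HCT116 cells carrying an inducible beta-lactamase reporter were plated at 4000 cells/well, rested 5 h, then exposed to compounds in DMSO (217-fold dilution) for 16 h at 37C. CCF4-AM substrate was loaded 2 h at room temperature; 460/530 nm emission ratio scored gain-of-signal versus DMSO.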

[8] = CCTE_Shafer_MEA_dev_per_burst_spike_percent: CCTE's Neural Network Formation Assay for Percent of Spikes in a Burst, Shafer Lab (AID 2284032)
Outline: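 Value is trapezoidal AUC over recordings on days 5, 7, 9 and 12 of the well-mean fraction of spikes falling in single-electrode bursts; rat cortical cultures exposed continuously from plating, treatment renewed DIV 5 and 9, fitted downward against DMSO.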

[9] = CCTE_Shafer_MEA_dev_burst_rate: CCTE's Neural Network Formation Assay for Burst Rate, Shafer Lab (AID 2284042)
Outline: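 Primary rat cortical neurons on PEI-coated 48-well MEA plates (laminin added with cells at plating) (16 electrodes/well), exposed from plating to day 12, dosing renewed at DIV 5 and 9. Burst rate averaged over active electrodes, recorded DIV 5, 7, 9, 12, summarized as AUC; loss versus DMSO.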

[10] = CCTE_Shafer_MEA_dev_burst_duration_mean: CCTE's Neural Network Formation Assay for Mean Burst Duration, Shafer Lab (AID 2284045);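 as to AC50: curve fitted for loss meaning shorter burst duration than DMSO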
Outline: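 Network-formation assay in primary rat cortical neurons; treatment spans twelve days of development. Mean burst duration per well is integrated by trapezoidal AUC and fitted in the loss-of-signal direction against DMSO baseline.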

[11] = CCTE_Shafer_MEA_dev_interburst_interval_mean: CCTE's Neural Network Formation Assay for Mean Interburst Interval, Shafer Lab (AID 2284046);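 also: well-mean interburst interval of bursting electrodes as AUC over four recording days; curve fitted for decrease in interburst interval relative to DMSO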
Outline: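 Recordings on days 5, 7, 9 and 12 give well-mean interburst interval across actively bursting electrodes, summarized as area under the curve. Cultures: rat cortical neurons, continuous exposure from day 0, compound renewed at feeds; decrease analyzed versus DMSO.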

[12] = CCTE_Shafer_MEA_dev_inter_network_spike_interval_mean: CCTE's Neural Network Formation Assay for Mean Inter-network Spike Interval, Shafer Lab (AID 2284047)
Outline: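 Primary rat cortical neurons on 16-electrode MEA wells, exposed from plating day 0 through DIV 12, compound renewed at DIV 5 and 9 media changes. Mean interval between network-spike peaks recorded DIV 5, 7, 9, 12; collapsed as trapezoidal AUC, fitted downward versus DMSO.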

[13] = CCTE_Shafer_MEA_dev_network_spike_number: CCTE's Neural Network Formation Assay for Number of Network Spikes, Shafer Lab (AID 2284048);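 also: synchronized bursts across electrodes counted on days 5 7 9 12 and integrated as AUC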
Outline: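 Extracellular recordings from 16-electrode wells track network formation in rat cortical cultures under continuous treatment from plating. The endpoint is network spike number, expressed as AUC across DIV 5–12 relative to DMSO vehicle.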

[14] = CCTE_Shafer_MEA_dev_network_spike_peak: CCTE's Neural Network Formation Assay for Mean Number of Electrodes in Network Spike, Shafer Lab (AID 2284049)
Outline: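 Continuous 12-day exposure of rat cortical cultures, starting at plating, on MEA plates. Endpoint: electrodes participating in network-spike peaks, AUC across DIV 5–12, DMSO as negative control.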

[15] = CCTE_Shafer_MEA_dev_spike_duration_mean: CCTE's Neural Network Formation Assay for Mean Spike Duration, Shafer Lab (AID 2284051);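 also: mean network spike duration pooled as area under curve over DIV 5 to 12 recordings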
Outline: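 Primary rat cortical neurons on 16-electrode MEA wells (PEI-coated, laminin in plating drop), exposed from plating through DIV 12 with compound renewed at DIV 5 and 9. Mean network-spike duration recorded DIV 5, 7, 9, 12; trapezoidal AUC across days, DMSO baseline.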

[16] = CCTE_Shafer_MEA_dev_network_spike_duration_std: CCTE's Neural Network Formation Assay for Standard Deviation of Network Spike Duration, Shafer Lab (AID 2284052);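 also: area under curve of spike duration SD across recording days 5 to 12; hits are decreases in network spike duration SD versus DMSO vehicle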
Outline: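 Primary rat cortical neurons on PEI-coated 16-electrode MEA wells, exposed from plating day 0 through day 12 with compound renewed at DIV 5 and 9. Network spike duration SD recorded on days 5, 7, 9, 12, collapsed as trapezoidal AUC; loss-of-signal fit versus DMSO.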

[17] = CCTE_Shafer_MEA_dev_per_network_spike_spike_number_mean: CCTE's Neural Network Formation Assay for Mean Number of Spikes in a Network Spike, Shafer Lab (AID 2284053)
Outline: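 Primary rat cortical neurons on 48-well, 16-electrode MEA plates were exposed from plating to DIV 12, with dosing renewed on DIV 5 and 9. Spikes per network spike (0.05 s peak window) were recorded on DIV 5, 7, 9 and 12 and collapsed as trapezoidal AUC versus DMSO.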

[18] = CCTE_Shafer_MEA_dev_per_network_spike_spike_percent: CCTE's Neural Network Formation Assay for Percent of Spikes in a Network Spike, Shafer Lab (AID 2284054)
Outline: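 Developing networks of rat cortical neurons are dosed at day 0 and recorded extracellularly four times up to day 12. The endpoint is the area under the curve of percent spikes in network spikes, fitted in the negative direction relative to DMSO.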

[19] = CCTE_Shafer_MEA_dev_LDH: CCTE's Lactate Dehydrogenase Assay for Cytotoxicity in the Neural Network Formation Assay, Shafer Lab (AID 2284068; active = hit-call score of the fitted dose curve at least 0.9, where 1 is the maximum;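 also: exposure for twelve days from plating with re-dosing on DIV 5 and 9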)
Outline: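 Primary rat cortical neurons were plated on PEI/laminin MEA plates and exposed from day 0 for twelve days, with compound renewed at DIV 5 and 9. Cytotoxicity was determined by spectrophotometric LDH assay relative to DMSO.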

[20] = CCTE_Shafer_MEA_dev_AB: CCTE's Alamar Blue Assay for Cytotoxicity in the Neural Network Formation Assay, Shafer Lab (AID 2284083; active = hit-call score of the fitted dose curve at least 0.9, where 1 is the maximum;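 also: twelve days of exposure from plating with re-dosing on DIV 5 and 9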)
Outline: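 Primary rat cortical neurons on PEI-coated 48-well MEA plates, 1.5 x 10^5 cells/well in laminin drop; compound exposure from day 0 of plating for twelve days, renewed at medium changes on DIV 5 and 9. Viability read as resazurin reduction by fluorescence, relative to DMSO.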

[21] = CCTE_Shafer_MEA_dev_mutual_information_norm: CCTE's Neural Network Formation Assay for Mutual Information Normalization, Shafer Lab (AID 2284091)
Outline: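 Exposure of primary rat cortical neurons began at plating and ran to DIV 12, with full media and treatment renewal after DIV 5 and 9 recordings. Mutual information AUC (DIV 5–12) was analysed for loss versus DMSO.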

[22] = CCTE_Shafer_MEA_dev_correlation_coefficient_mean: CCTE's Neural Network Formation Assay for Mean Correlation Coefficient, Shafer Lab (AID 2284093)
Outline: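 Spontaneous activity recorded on days 5, 7, 9 and 12 post-plating; pairwise spike correlations are averaged across active electrodes and collapsed to an area-under-curve. Rat cortical cultures are dosed from plating through 12 days, with compound renewed at media changes.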

[23] = IUF_NPC1b_proliferation_BrdU_72hr: Leibniz Research Institute for Environmental Medicine (IUF) 72-hour Neural Progenitor Cell Bromodeoxyuridine (BrdU) Proliferation Assay (NPC1b) (AID 2284207)
Outline: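 Neural progenitor spheres of human fetal origin are treated for three days; BrdU added for the last 16 h is quantified by luminescence ELISA, with DMSO as baseline and EGF/FGF omission as positive control.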

[24] = IUF_NPC1a_proliferation_area_72hr: Leibniz Research Institute for Environmental Medicine (IUF) 72-hour Neural Progenitor Cell Proliferation Area Assay (NPC1a) (AID 2284208)
Outline: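 Measured in 3D suspension: each well held one primary hNPC sphere grown with EGF and FGF at pH 7.2-7.6. Compound stayed on for 72 h, then area was imaged; spheres lacking growth factors defined reduced proliferation.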

[25] = IUF_NPC1_viability_72hr: Viability Assessment at 72 hours in the Leibniz Research Institute for Environmental Medicine (IUF) Neural Progenitor Cell Proliferation Assay (NPC1) (AID 2284209)
Outline: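 Viability was measured by resazurin-to-resorufin fluorescence (alamar blue) after 72 h of continuous exposure without compound renewal. Each well held one hNPC sphere (gestational week 16-19 fetal cortex, 0.25-0.35 mm) cultured in EGF/FGF proliferation medium at 37C and pH 7.2-7.6.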

Measured: AC50

C[C@H](CS)C(=O)N1CCC[C@H]1C(=O)O
inactive: [1] | [2] | [3] | [4] | [5] | [6] | [7] | [8] | [9] | [10] | [11] | [12] | [13] | [14] | [15] | [16] | [17] | [18] | [19] | [20] | [21] | [22] | [23] | [24] | [25]
active: [10] 21.6 µM
